Each structure is given as a SMILES string. Activity calls are given as the source filed them. How the source made its calls: active means hit-call score of the fitted dose curve at least 0.9, where 1 is the maximum; inactive means score below 0.9.

Read-out in the assay: Intercellular Adhesion Molecule 1 (ICAM1), ICAM1 (gene 3383)
The assay is described as follows: LTEA_HepaRG_ICAM1: Life Technologies and Expression Analysis (LTEA) Assay for Intercellular Adhesion Molecule 1 (ICAM1) using HepaRG (AID 2283507). To be noted: mRNA level, 48 h; actives raise or lower the signal. An outline of the steps:
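ICAM1 transcript levels measured by qRT-PCR, normalized to three housekeeping genes (ACTB, GAPDH, POLR2A), after 48 h chemical exposure of HepaRG cells. Duplicate eight-point half-log series from 100 uM in 0.5% DMSO; gain or loss fitted against vehicle.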
Take `Cn1cnc([N+](=O)[O-])c1Sc1ncnc2nc[nH]c12`: the AC50 is 3.59 µM (active).

With `COc1ccc2sc(C(=O)Nc3nnn[nH]3)c(OC(C)C)c2c1`, the result was inactive.

In the case of `CN(C)c1ccc(Cc2ccc(N(C)C)cc2)cc1`, the outcome was inactive.

With `Nc1nc2ncc(CNc3ccc(C(=O)N[C@@H](CCC(=O)O)C(=O)O)cc3)nc2c(=O)[nH]1`, the compound was called inactive.

As for `CC(C)=CCC/C(C)=C\CO`, the outcome was inactive.

As for `CCOCCOCCOCCO`, the result was inactive.

Regarding `CC/C(=C\C(=N/O)C(N)=O)C(C)[N+](=O)[O-]` (centres undefined), the outcome was inactive.

With `CCOC(=O)COc1ccc2c(c1)CC(NCC(O)c1cccc(Cl)c1)CC2` (centres undefined), the result was inactive.

For the compound `CC(C)=CCC/C(C)=C/CO`, the outcome was inactive.

Take `CC(C)(O)c1coc(S(=O)(=O)NC(=O)Nc2c3c(cc4c2CCC4)CCC3)c1`: the compound was classed as inactive.

In the case of `CC1=CC(=O)CC(C)(C)C1`, the call was inactive.

On to `CCCCCCc1ccc(O)cc1O`, for which the outcome was inactive.

`CC(C)CCO`: the compound was classed as inactive.

Turning to `CC[C@H](C)C(=O)O[C@H]1C[C@@H](C)C=C2C=C[C@H](C)[C@H](CC[C@@H]3C[C@@H](O)CC(=O)O3)[C@H]21`, the call was inactive.

Consider `CC1(C)C(=O)N(Br)C(=O)N1Br`, for which the result was inactive.

Take `CCCN(C1CCN(C(=O)C2CCNCC2)CC1)[C@@H]1CCc2ccc(OC)cc2C1`: the AC50 was 77.4 µM (active).

On to `CCOc1cccc(-n2cc(C(=O)N3CCN(c4cc(C(=O)O)c5ccccc5c4)CC3)nc2-c2ccc(C)cc2)c1`, for which the outcome was inactive.

As to `Cc1ccc(O)cc1`, the result was inactive.

For the compound `CC[C@H]1OC(=O)[C@H](C)[C@@H](O[C@H]2C[C@@](C)(OC)[C@@H](O)[C@H](C)O2)[C@H](C)[C@@H](O[C@@H]2O[C@H](C)C[C@H](N(C)C)[C@H]2O)[C@](C)(O)C[C@@H](C)C(=O)[C@H](C)[C@@H](O)[C@]1(C)O`, the call was inactive.

The term AC50 denotes the concentration at which the activity in the assay is half-maximal.

The record behind these values is PubChem BioAssay (EPA / NIEHS).
